The results in this text go back to ChEMBL document CHEMBL5606460, “ASAP - DENV-2 NS2B-NS3 protease fluorescence single point” (2024).

A word on the inhibition: it is the drop in the measured response relative to a control, in per cent.

About 110 (5.5%) of roughly 2,000 compounds showed an effect of 50% or more. Only a selection was taken, and strong results are over-represented in it overall.

The target of the assay is Genome polyprotein (dengue virus type 2) (UniProt P29990).
Where [1] appears, read: Thailand/16681/1984, Concentration 25.0 uM, Number of replicates 1.0.

With `Cn1cc(NC(=O)c2ccccc2C(F)(F)F)c(-c2ccc(F)nc2)n1`, the inhibition is -3.01% (Thailand/16681/1984, Concentration 49.5 uM, Number of replicates 2.0, Standard deviation 3.6499634215033607 %); -2.37% (Thailand/16681/1984, Concentration 99.01 uM, Number of replicates 2.0, Standard deviation 1.5811035342397435 %); -2.26% (Thailand/16681/1984, Concentration 198.0 uM, Number of replicates 2.0, Standard deviation 0.8634737807980869 %).

On to `O=Cc1ccc(N2CCC(C(=O)Nc3c(Cl)cncc3Cl)CC2)cc1`, for which the inhibition under setting [1] worked out at 12.4%.

With `Cc1cc(CO)c2cccc(Cc3ccccc3C(=O)NC[C@H](C)O)c2n1`, the inhibition was -3.03% (Thailand/16681/1984, Concentration 49.95 uM, Number of replicates 2.0, Standard deviation 0.37872955767016525 %) and 0.577% (Thailand/16681/1984, Concentration 99.9 uM, Number of replicates 2.0, Standard deviation 0.20409716758521712 %).

As for `Cc1cc(CO)c2cccc(Cc3ccccc3C(=O)NCC(N)=O)c2n1`, the inhibition is, setting by setting: (Thailand/16681/1984, Concentration 49.95 uM, Number of replicates 2.0, Standard deviation 0.5253345885233084 %) 1.79%; (Thailand/16681/1984, Concentration 99.9 uM, Number of replicates 2.0, Standard deviation 0.6122918820772879 %) 9.88%.

For `Cc1cc(CO)c2cccc(Cc3ccccc3C(=O)NCC(=O)O)c2n1`, the inhibition stood at 38.5% (Thailand/16681/1984, Concentration 49.95 uM, Number of replicates 2.0, Standard deviation 0.8422599232434016 %) and 64.9% (Thailand/16681/1984, Concentration 99.9 uM, Number of replicates 2.0, Standard deviation 0.5627042603428867 %).

Take `Cc1cc(CO)c2cccc(Cc3cccc(C(=O)NC[C@H](C)O)c3)c2n1`: the inhibition reads like this: (Thailand/16681/1984, Concentration 49.95 uM, Number of replicates 2.0, Standard deviation 1.3417230059830858 %) -6.96%; (Thailand/16681/1984, Concentration 99.9 uM, Number of replicates 2.0, Standard deviation 0.8544771145149516 %) -2.86%.

With `Cc1cc(CO)c2cccc(Cc3cccc(C(=O)NCC(=O)O)c3)c2n1`, the inhibition by setting is: (Thailand/16681/1984, Concentration 49.95 uM, Number of replicates 2.0, Standard deviation 0.8336363408632846 %) 63.2%; (Thailand/16681/1984, Concentration 99.9 uM, Number of replicates 2.0, Standard deviation 0.025873444538655716 %) 79.2%.

Consider `Cc1cc(CO)c2cccc(Cc3cccc(C(=O)NCC(N)=O)c3)c2n1`, for which the inhibition is, setting by setting: (Thailand/16681/1984, Concentration 49.95 uM, Number of replicates 2.0, Standard deviation 0.5174294413229081 %) 2.44%; (Thailand/16681/1984, Concentration 99.9 uM, Number of replicates 2.0, Standard deviation 1.3216010889796208 %) 17.6%.

On to `O=Cc1ccc(N2CCC(C(=O)N3CCc4ccc([N+](=O)[O-])cc4C3)CC2)cc1`, for which, under setting [1], the inhibition was found to be 16.6%.

Consider `O=Cc1ccc(N2CCC(C(=O)NCC3CCC(C(F)(F)F)CC3)CC2)cc1` (centres undefined), for which the inhibition under setting [1] worked out at 12.8%.

`Cc1cc(C)nc(CCNC(=O)C2CCN(c3ccc(C=O)cc3)CC2)n1`: the inhibition under setting [1] was 10.6%.

On to `C[C@@H](CNc1cc(Cl)cc(C(=O)NC(C)(C)CO)c1)c1ccc(F)cc1`, for which the inhibition by setting is: (Thailand/16681/1984, Concentration 49.5 uM, Number of replicates 2.0, Standard deviation 1.7964155145983758 %) -4.87%; (Thailand/16681/1984, Concentration 99.01 uM, Number of replicates 2.0, Standard deviation 2.367041527999976 %) -8.66%.

With `O=Cc1ccc(N2CCC(C(=O)NCc3ccc(Br)cn3)CC2)cc1`, the inhibition under setting [1] is 13.7%.

Take `Cc1cc(CO)c2cccc(NC(=O)C3CC(N)C3)c2n1` (centres undefined): the inhibition runs as follows: (Thailand/16681/1984, Concentration 49.95 uM, Number of replicates 2.0, Standard deviation 0.3514210972334106 %) 31.4%; (Thailand/16681/1984, Concentration 99.9 uM, Number of replicates 2.0, Standard deviation 0.19619256829384746 %) 78.8%.

As for `Cc1cc(CO)c2cccc(NC(=O)[C@@H]3CCCC[C@H]3C(=O)O)c2n1`, the inhibition amounted to 4.53% (Thailand/16681/1984, Concentration 49.95 uM, Number of replicates 2.0, Standard deviation 1.6403651221128503 %) and 11.1% (Thailand/16681/1984, Concentration 99.9 uM, Number of replicates 2.0, Standard deviation 0.7343808497949172 %).

Turning to `Cc1cc(CO)c2cccc(NC(=O)C3CCC(CN)CC3)c2n1` (centres undefined), the inhibition is 96% (Thailand/16681/1984, Concentration 49.95 uM, Number of replicates 2.0, Standard deviation 1.7984525560806044 %) and 98.2% (Thailand/16681/1984, Concentration 99.9 uM, Number of replicates 2.0, Standard deviation 0.012834221133749364 %).

As for `Cc1cc(CO)c2cccc(NC(=O)C3CNC3)c2n1`, the inhibition (Thailand/16681/1984, Concentration 99.9 uM, Number of replicates 2.0, Standard deviation 1.2849235527062883 %) was -8.19%.

For `Cc1cc(CO)c2cccc(NC(=O)C3CCN(C)CC3)c2n1`, the inhibition (Thailand/16681/1984, Concentration 99.9 uM, Number of replicates 2.0, Standard deviation 2.5723142976307076 %) came out at 0.725%.

With `Cc1cc(CO)c2cccc(NC(=O)[C@@H]3CCCC[C@H]3N)c2n1`, the inhibition (Thailand/16681/1984, Concentration 49.95 uM, Number of replicates 2.0, Standard deviation 4.042326157041073 %) was -9.54%.

Regarding `Cc1cc(CO)c2cccc(NC(=O)[C@H]3CCNC3)c2n1`, the inhibition runs as follows: (Thailand/16681/1984, Concentration 49.95 uM, Number of replicates 2.0, Standard deviation 1.8979597481282788 %) -0.539%; (Thailand/16681/1984, Concentration 99.9 uM, Number of replicates 2.0, Standard deviation 1.976292784952565 %) 2.99%.

On to `Cc1cc(CO)c2cccc(NC(=O)C3CCC(N)CC3)c2n1` (centres undefined), for which the inhibition by setting is: (Thailand/16681/1984, Concentration 49.95 uM, Number of replicates 2.0, Standard deviation 0.3430335372049546 %) 80.8%; (Thailand/16681/1984, Concentration 99.9 uM, Number of replicates 2.0, Standard deviation 0.009052468710563864 %) 98.8%.

`Cc1cc(CO)c2cccc(NC(=O)CNC3CC3)c2n1`: the inhibition was 15.9% (Thailand/16681/1984, Concentration 49.95 uM, Number of replicates 2.0, Standard deviation 1.6119901778213759 %) and 30.7% (Thailand/16681/1984, Concentration 99.9 uM, Number of replicates 2.0, Standard deviation 1.4451149573517064 %).

Turning to `Cc1cc(CO)c2cccc(NC(=O)[C@@H]3CC(=O)CCN3)c2n1`, the inhibition runs as follows: (Thailand/16681/1984, Concentration 49.95 uM, Number of replicates 2.0, Standard deviation 1.684279261738791 %) 1.29%; (Thailand/16681/1984, Concentration 99.9 uM, Number of replicates 2.0, Standard deviation 1.6842793565692 %) -1.57%.

Take `CN(CCc1ccccc1F)C(=O)C1CCN(c2ccc(C=O)cc2)CC1`: the inhibition under setting [1] was found to be 13.4%.

`O=Cc1ccc(N2CCC(C(=O)Nc3ccc([N+](=O)[O-])c4ccccc34)CC2)cc1`: the inhibition under setting [1] stood at 13.5%.

As for `CN(Cc1nc2ccsc2c(=O)[nH]1)C(=O)C1CCN(c2ccc(C=O)cc2)CC1`, the inhibition under setting [1] was determined as 11.8%.

In the case of `O=Cc1ccc(N2CCC(C(=O)N[C@H](c3ccccc3)C(F)(F)F)CC2)cc1`, the inhibition under setting [1] came to 13.1%.

On to `Cc1cc(CO)c2cccc(Cc3ccccc3C(=O)Nc3cc(C)on3)c2n1`, for which the inhibition is, setting by setting: (Thailand/16681/1984, Concentration 49.95 uM, Number of replicates 2.0, Standard deviation 1.5788782649320652 %) 8.61%; (Thailand/16681/1984, Concentration 99.9 uM, Number of replicates 2.0, Standard deviation 0.4297535440018178 %) 25.7%.

As to `Cc1cc(CO)c2cccc(CC(=O)Nc3cc(C)on3)c2n1`, the inhibition by setting is: (Thailand/16681/1984, Concentration 49.95 uM, Number of replicates 2.0, Standard deviation 0.056769444720657654 %) 98.7%; (Thailand/16681/1984, Concentration 99.9 uM, Number of replicates 2.0, Standard deviation 0.01177144620169866 %) 99.4%.

With `Cc1cc(CO)c2cccc(CC(=O)Nc3cc(C)[nH]n3)c2n1`, the inhibition was 4.74% (Thailand/16681/1984, Concentration 49.95 uM, Number of replicates 2.0, Standard deviation 0.6660500187655393 %) and 12.6% (Thailand/16681/1984, Concentration 99.9 uM, Number of replicates 2.0, Standard deviation 2.9944546877986085 %).

For `Cc1cc(CO)c2cccc(Cc3cccc(C(=O)Nc4cc(C)on4)c3)c2n1`, the inhibition came to 29.6% (Thailand/16681/1984, Concentration 49.95 uM, Number of replicates 2.0, Standard deviation 1.544383261062021 %) and 63.9% (Thailand/16681/1984, Concentration 99.9 uM, Number of replicates 2.0, Standard deviation 16.942938692438737 %).

Turning to `Cc1cc(CO)c2cccc(CC(=O)NCc3c(C)noc3C)c2n1`, the inhibition was -6.95% (Thailand/16681/1984, Concentration 49.95 uM, Number of replicates 2.0, Standard deviation 0.8979901952671747 %) and -7.49% (Thailand/16681/1984, Concentration 99.9 uM, Number of replicates 2.0, Standard deviation 0.7380557178102791 %).

For `Cc1cc(CO)c2cccc(Cc3cccc(C(=O)Nc4cc(C)[nH]n4)c3)c2n1`, the inhibition by setting is: (Thailand/16681/1984, Concentration 49.95 uM, Number of replicates 2.0, Standard deviation 1.9137700846759278 %) 0.711%; (Thailand/16681/1984, Concentration 99.9 uM, Number of replicates 2.0, Standard deviation 1.69961162141419 %) 3.33%.

Regarding `COc1ccc(-c2cc(NC(=O)C3CCN(c4ccc(C=O)cc4)CC3)[nH]n2)cc1`, the inhibition under setting [1] was determined as 0.343%.

Take `c1cnc2c(C3CCN(Cc4cscn4)CC3)c[nH]c2c1`: the inhibition (Thailand/16681/1984, Concentration 49.5 uM, Number of replicates 2.0, Standard deviation 1.714470745737797 %) is -3.42%; the inhibition (Thailand/16681/1984, Concentration 99.01 uM, Number of replicates 2.0, Standard deviation 2.482934234636928 %) was -3.54%; the inhibition (Thailand/16681/1984, Concentration 198.0 uM, Number of replicates 2.0, Standard deviation 1.6201369950511377 %) was -3.14%.
